# Cycloheximide cs: counter-screen hit for Shiga toxin inhibitors, cycloheximide | cell reporter, cycloheximide protein synthesis inhibition counterscreen | max response, % | 12% of 300,000 active | AID 2314; in the data active = max response mostly above about 13%, no sharp cut-off; inactive = mostly below about 14%; also: read at 38.3 µM for the half of the compounds with a filed dose; 0% is about no effect
# Pf growth 48h: P. falciparum growth inhibition at 48 hours (one generation); P. falciparum luciferase growth in erythrocytes, 48 h; Potency, µM (top dose mostly 28.7 µM), without a hit: top-dose activity change, negative = inhibition, most hits filed as inhibitors; 5.9% of 310,000 active; also: potency is read from the fitted curve at half-maximal effect; % is scaled to controls: 0 for no effect and ±100 for the full control effect
#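 Here the parasites carry a stable luciferase gene and grow inside erythrocytes in Albumax-based RPMI medium with compound for one erythrocytic cycle. Activity is scored as loss of luminescent signal.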
# Pf growth 96h: P. falciparum growth inhibition at 96 hour, primary screen for plastid delayed-death inhibitors | P. falciparum luciferase reporter growth, 96 h | Potency, µM (top dose mostly 28.7 µM), for the others: at the top dose activity change, negative = inhibition, hits mostly inhibitors | 6.9% of 320,000 active; also: potency is read from the fitted curve at half-maximal effect; % is scaled to controls: 0 for no effect and ±100 for the full control effect
#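 Compounds incubated with erythrocytes infected by luciferase-expressing P. falciparum (2% hematocrit, 0.05% parasitemia final) for 96 hours, 37 C in 5% CO2. Growth inhibition scored as decreased luciferase luminescence.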
# Shiga inhibitor: Shiga toxin inhibition; inhibition, % at 38.7 µM; 9.2% of 290,000 active; Vero cells, Shiga toxin protein synthesis inhibition reporter; in the data active = inhibition mostly above about 28%, no sharp cut-off; inactive = mostly below about 43%; also: 0% is about no effect
# Starred values were filed as active, the others as inactive; ? = inconclusive; / = no result shown; [ ] = another dose, or the depositor's remark. Shown are actives, neighbours in structure and some others; about 21% of the full set was active somewhere. Unless noted, calls follow the shape of the dose curve; as a rule, active = well fitted inhibition curve with a large enough effect; inconclusive = small, poorly fitted or top-dose-only effect, or another doubt; inactive = no such curve, though single readings can be large or run the other way.
SMILES,Cycloheximide cs,Pf growth 48h,Pf growth 96h,Shiga inhibitor
CCOc1cccc(-c2c(C(=O)N/N=C/c3ccc(Br)cc3)nnn2-c2nonc2N)c1,-4,?,2.6µM*,-2
CSc1ccc(CNCC2CCCO2)cc1 (stereo not drawn),-3,9%,7%,/
COc1ccccc1C1CC(c2cccs2)=Nc2ccccc2S1 (stereo not drawn),70*,/,10µM*,97*
Cn1c(-c2cccs2)[n+](C)c2ccccc21,0,1µM*,-11%,2
COc1ccc(CNC(=O)CCC(=O)N2CCN(S(=O)(=O)c3cc([N+](=O)[O-])ccc3C)CC2)cc1,/,?,-27%,/
Cc1cc(C)cc(C(=O)NCC(=O)OC(C)C(=O)N(C)c2ccccc2)c1 (stereo not drawn),6,398%,-4%,-12
O=Cc1cn(CCC(=O)O)nc1-c1cc2ccccc2o1,3,72%,?,7
Cc1ccc(-n2c(SCC(=O)NC3CCS(=O)(=O)C3)nc3ccccc3c2=O)cc1C (stereo not drawn),/,?,-24%,/
CS(=O)(=O)c1ccc2nc(NC(=O)CC3CCCC3)sc2c1,24*,?,15%,53*
CN1CCN(c2ccccc2NC(=O)c2ccc(N3CCOCC3)c([N+](=O)[O-])c2)CC1,2,?,30%,-7
NC1=NC(c2cn(-c3ccccc3)nc2-c2cccs2)n2c(nc3ccccc32)N1 (stereo not drawn),8,?,?,17
CCCCNc1cnn(-c2ccccc2)c(=O)c1Cl,33*,48%,?,75*
C[C@]12C=CC(=O)C=C1CC[C@@H]1C2[C@@H](O)C[C@@]2(C)C1CC[C@]2(O)C(=O)COC(=O)CCC(=O)O (stereo partly drawn),-4,-16%[0.00184 µM],25%,-13
Cc1ccc(C(=O)Nc2ccccc2N2CCCCC2)cc1[N+](=O)[O-],-3,-18%,?,8
CN(/N=C/c1ccco1)C1=NS(=O)(=O)c2ccccc21,4,-3%,22%,9
O=[N+]([O-])c1ccccc1/C=C/c1ccc2ccccc2n1,40*,21%,?,48*
CCCCCCC#Cc1ccc2c(c1)COc1c3ccccc3nn1-2,3,22%,42%,18
COc1ccc(C(C(C(=O)c2cccs2)N2CCOCC2)N2CCOCC2)cc1OC (stereo not drawn),16*,19%,?,11
CC(C)Cn1c(=O)c(C(=O)NCc2ccccn2)c(O)c2ccccc21,0,12µM*,-1%,0
Nc1nnc(-c2cn(-c3ccccc3)nc2-c2ccc(Cl)cc2)o1,6,3.7µM*,4.7µM*,-2
CC(C)=CCN1CCN(Cc2cccc3nonc23)CC1CCO (stereo not drawn),6,4%,2.1µM*,-13
CC1CCCC(N2CCN(C(=O)c3ccc([N+](=O)[O-])cc3)CC2)C1 (stereo not drawn),1,-15%,?,-11
COCCNc1nc(SC)nc2sc3c(c12)CCN(C)C3,-1,0%,?,-3
CN(C)c1ccc(SC#N)cc1,1,6.6µM*,2.9µM*,-2
Cc1cc(-c2ccccc2)nc(=O)[nH]1,-2,20%,6.6µM*,-5
SMILES,Cycloheximide cs,Pf growth 48h,Pf growth 96h,Shiga inhibitor
COC(=O)c1ccc(-n2c(C)cc(C(=O)CSc3cccc[n+]3[O-])c2C)cc1,5,-27%,0%,-23
C[C@@H](NC(=O)c1nc[nH]c1C(=O)N[C@@H](CCCCNC(=O)OC(C)(C)C)C(=O)OC(C)(C)C)c1ccccc1,6,?,?,11
CCc1ccc(C(=O)NNC(=O)CCC2CCCCC2)cc1,11,19%,39%,24
COc1cc(S(=O)(=O)N2CCN(C(=O)c3ccco3)CC2)ccc1Cl,-2,0%,?,/
CCOC(=O)c1cccc(NC(=O)CCc2nc(-c3ccc(C)cc3)no2)c1,-1,12µM*,1µM*,-12
COc1ccc2oc(=O)c(C(=O)OCc3ccccc3)cc2c1,23*,8%[0.00184 µM],0%,36
COc1ccccc1-c1nc(SCc2ccccn2)n[nH]1,41*,50%,46%,76*
Cc1sc(NC(=O)c2ccco2)c(C(c2ccccc2)N2CCC(C)CC2)c1C (stereo not drawn),14,5.2µM*,?,30
COc1ccc(C2CC2C(=O)c2ccccn2)cc1 (stereo not drawn),41*,127%,137%,46
O=C(NCC1CC1)Nc1cccc(Cl)c1,25*,33%,13%,86*
O=C(Nc1ccccc1)c1nc2ccccc2s1,48*,202%,311%,89*
COC(=O)c1ccccc1NC(=O)NC1CCCCC1,6,13%,31%,-10
C/C(=N\Nc1cc(C)nc(-c2ccccc2O)n1)c1ccccc1,31*,-86%,?,151
COc1ccc(CC(=O)NNS(=O)(=O)c2ccc(F)cc2)cc1,-3,18%,-10%,-7
CCCC1O[C@@H]2CC3C4CCC5=CC(=O)C=C[C@]5(C)C4C(OC(C)=O)C[C@]3(C)[C@]2(C(=O)COC(C)=O)O1 (stereo partly drawn),-2,9.3µM*,1.2µM*,-3
Cn1cc(C=O)c2ccccc21,5,51%,10µM*,-4
CC(=O)N1c2ccc(S(=O)(=O)NCC3CCC(C(=O)NCc4ccccc4)CC3)cc2CC1C (stereo not drawn),9,?,22%,-3
N#Cc1cc2c(nc1SCC(=O)Nc1nccs1)CCCCC2,49*,-14%,9%,94*
O=c1cc(CN2CCN(Cc3ccccc3)CC2)c2ccc(O)cc2o1,-9,?,?,3
Cc1ccccc1CC1(CO)CCCN(C(=O)CCCN2CCCCC2=O)C1 (stereo not drawn),17*,-3%,?,44
CC12CCC3C(CCC4CC(O)CCC43C)C1CC=C2c1ccccc1 (stereo not drawn),-4,/,/,-4
O=C(COc1ccccc1)Nc1cc(NC(=O)COc2ccccc2)cc(C(=O)O)c1,-2,13%,?,-6
COc1ccc(Nc2nc(Nc3ccc(OC)cc3)nc(-n3[nH]c(=O)c(C)c3C)n2)cc1,8,2.6µM*,/,-3
Cc1nc(C)c(-c2csc(Nc3ncccc3C)n2)s1,43*,166%,-14%,56*
COc1ccc(CC(=O)NNC2=Nc3cccc4cccc2c34)cc1OC,-1,9%,2%,-16
SMILES,Cycloheximide cs,Pf growth 48h,Pf growth 96h,Shiga inhibitor
CCNc1nc(NCC)nc(N(C)/N=C/c2ccco2)n1,5,?,1.5µM*,-6
CCOC(=O)c1ccc(COC(=O)c2cc3ccccc3oc2=O)o1,28*,18%,-2%,40
Cn1c(/C=C/c2ccc(Br)cc2)nc2ccccc2c1=O,30*,/,10%,20
O=C(NCc1ccccn1)c1ccc([N+](=O)[O-])cc1,0,5%,-7%,1
CC(C)Nc1ccc(Nc2ccccc2)cc1,/,4.1µM*,2.6µM*,/
COc1ccc(C(=O)n2c(C)c(CCO)c(=O)n2C)cc1,7,65%,0%,29

# Compound activity as filed in PubChem BioAssay.
